# Screening results as filed in PubChem BioAssay.
# JMJD2A Tudor = qHTS Assay for Inhibitors of JMJD2A-Tudor Domain | AID 504339, 2011 | AlphaScreen JMJD2A-Tudor / H3K4me3 peptide binding | Potency, µM (top dose mostly 114 µM), for the others: at the highest dose activity change, negative = inhibition, usual class: inhibitors | Lysine-specific demethylase 4A (Homo sapiens), O75164 | hit rate 4.4% among 390,000; note: potency is the fitted concentration of half-maximal effect; % is set by controls: 0 for no effect and ±100 for the full control effect; nearly all actives have a fitted effect of over 50% in size
# HP1b chromo inh = HTS for Inhibitors of HP1-beta Chromodomain Interactions with Methylated Histone Tails; Chromobox protein homolog 1 (Homo sapiens), P83916; AlphaScreen HP1-beta / biotin-H3K9me3 peptide binding; Potency, µM (top dose mostly 114 µM), for the others: at the top dose activity change, negative = inhibition, actives largely listed as inhibitors; hit rate 0.56% among 390,000; AID 540317, 2011; note: potency is the fitted concentration of half-maximal effect; nearly all actives have a fitted effect of over 70% in size
#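 AlphaScreen: HP1-beta (50 nM) preformed 30 min with biotin-H3(1-18)K9me3 peptide (50 nM) in PBS pH 7.4, 0.01% Tween-20. Compound added for 30 min at RT, then streptavidin donor/nickel chelate acceptor beads (10 ug/mL) for 30 min.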
# PLK1 PBD block = qHTS for Inhibitors of PLK1-PDB (polo-like kinase 1 - polo-box domain): Primary Screen. Potency, µM, inactives show max response, negative = inhibition, most hits filed as inhibitors. Plk1 PBD binding of FITC phosphopeptide, fluorescence polarization. Serine/threonine-protein kinase PLK1 (Homo sapiens), P53350. hit rate 2.8% among 360,000. AID 720504, 2013; note: potency is the fitted concentration of half-maximal effect; series mostly up to about 57 µM; % is set by controls: 0 for no effect and ±100 for the full control effect; nearly all actives have a fitted effect of over 65% in size
# PI5P4K alpha inh = qHTS for Inhibitors of phosphatidylinositol 5-phosphate 4-kinase (PI5P4K); max response, %; hit rate 1.2% among 330,000; PI5P4Kalpha enzyme, ADP-Glo luminescence, 60 min; stronger effect = lower value; active = max response of -50% or lower; inconclusive = between -30% and -50%; inactive = -30% or higher; note: value at the top dose of about 77 µM; % is set by controls: 0 for no effect and ±100 for the full control effect
#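 Human PI5P4Kalpha with substrate in 0.038 M HEPES pH 7.4, 0.28 mM EGTA, 0.1% CHAPS, 5% DMSO; reaction started with 5 microM ATP (final), 60 min at room temperature. ADP formed read by ADP-Glo luminescence.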
# BAZ2B inh = qHTS Assay for Inhibitors of BAZ2B. hit rate 4.4% among 360,000. Potency, µM (top dose mostly 114 µM), for inactives: at the top dose activity change, negative = inhibition, hits mostly inhibitors. AID 504333, 2011. Bromodomain adjacent to zinc finger domain protein 2B (Homo sapiens), Q9UIF8. AlphaScreen BAZ2B-H3K14Ac peptide displacement; note: potency is the fitted concentration of half-maximal effect; % is set by controls: 0 for no effect and ±100 for the full control effect; nearly all actives have a fitted effect of over 60% in size
#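 BAZ2B 50 nM plus b-H3(5-23)K14Ac 50 nM, PBS pH 7.4/0.01% Tween-20, 30 min RT; compound added (max 110 uM), 30 min RT; streptavidin donor/Ni-chelate acceptor beads 10 ug/mL final, 20 min dark; AlphaScreen read.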
# G9a block = qHTS Assay for Inhibitors of Histone Lysine Methyltransferase G9a | Histone-lysine N-methyltransferase EHMT2 (Homo sapiens), Q96KQ7 | G9a H3K9 monomethylation, AlphaScreen, 2 h | Potency, µM (series often up to 102 µM), for inactives: top-dose activity, negative = inhibition, most hits filed as inhibitors | hit rate 8.8% among 350,000; note: potency is the fitted concentration of half-maximal effect; % is set by controls: 0 for no effect and ±100 for the full control effect; nearly all actives have a fitted effect of over 75% in size
#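 Compounds were preincubated with 20 nM G9a for 15 min, after which biotinylated H3K9 peptide (500 nM) and SAM (20 uM) started a 2 h room-temperature reaction. Monomethylated product was quantified by antibody-based AlphaScreen chemiluminescence.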
# An asterisk follows results filed as active; ? = inconclusive; . = no result shown; ! = not confirmed by another sample; [ ] = another dose, or the depositor's remark. An excerpt weighted towards active compounds, which were near 12% of everything screened. Unless noted, calls come from the whole dose curve; as a rule, active = well fitted curve in the direction sought with a large enough effect; inconclusive = small, poorly fitted or top-dose-only effect, or another doubt; inactive = no such curve, though single readings can be large; an effect the other way counts as inactive or inconclusive.
SMILES,JMJD2A Tudor,HP1b chromo inh,PLK1 PBD block,PI5P4K alpha inh,BAZ2B inh,G9a block
CC12CCC(=O)N1C(C(=O)NCc1ccccc1F)CS2 (configuration not stated),-13%,-15%,-9%,2,12%,-21%
CN(C)N1C(=O)/C(=C/c2ccco2)SC1=Nc1ccccc1,-29%,-11%,-10%,-19,.,.
O=C(Cc1ccc(NS(=O)(=O)c2ccc(Cl)c(Cl)c2)cc1)NCCN1CCOCC1,-21%,11%,4%,8,11%,1%
Cc1sc2ncnc(Sc3ccccc3C(=O)Nc3ccc(C#N)cc3)c2c1C,-16%,12%,6%,7,-28%,?
O=S(=O)(NCc1ccccc1Cl)c1ccc(-n2cnnn2)cc1,-8%,12%,-7%,4,1%,?
N#CC1=C(NC=NCc2ccccc2)Oc2ccc3ccccc3c2C1c1ccccc1 (configuration not stated),-30%,.,.,.,.,.
COc1ccc(C2Nc3ccccc3C(=O)N2Cc2ccco2)cc1COc1ccc(NC(C)=O)cc1 (configuration not stated),89µM*!,8%,-1%,-15,-6%,?
CCn1nc(NC(=O)c2ccccn2)c2cc3cc(C)ccc3nc21,-3%[11.4 µM],79%,24µM*,-10,84%,138%
CC1(C)CC(=O)C(C=NCCN2CCNCC2)=C(O)C1,1%,44%,-4%,-4,-2%,-1%
COc1ccccc1CN1CCC(n2nccc2NC(=O)CCCc2ccccc2)CC1,-30%,20%,-8%,1,-21%,13%
CC(=O)c1ccc(Nc2cc(C)nc3nc(Cc4ccc(Cl)cc4)nn23)cc1,-23%,15%,.,.,-7%,?
OCC[C@@H]1C[C@@H](O)[C@H](O)[C@]2(CCCc3ccccc3O2)O1,-6%,43%,-9%,8,-30%,-5%
COc1ccc(CNc2oc(COc3cccc(C)c3)nc2C#N)cc1,?,?,.,.,14µM*,5µM*
CC1=NOC(=O)/C1=C/c1ccc2c(c1)OCO2,-1%,33%,?,-15,?,56µM*
COc1ccccc1N1CCN(/N=C/c2ccc(Cl)c([N+](=O)[O-])c2)CC1,?,?,-13%,5,18µM*,.
CCOc1ccc(NC(=S)NCC(c2cccnc2)N2CCOCC2)cc1 (configuration not stated),-10%,6%,27µM*,2,2%,-28%
NC(=O)C[C@H]1NC(=O)[C@H](CCC(=O)O)NC(=O)c2cc([N+](=O)[O-])cc(I)c2NCCC[C@@H](C(N)=O)NC1=O,-19%,41%,-22%,-1,?,45µM*
O=C(O)CCCCCNC(=O)CSc1nnc(-c2ccco2)n1-c1ccccc1,2%,33%,2%,3,-16%,-7%
O=C(O)c1ccccc1N/N=C/c1c(Sc2nnnn2-c2ccccc2)nc2ccccn2c1=O,?,-25%,9%,-7,45µM*,40µM*
O=C(CCS(=O)(=O)c1ccccc1)Nc1nc2ccc(F)cc2s1,-3%,27%,?,-14,13%,-8%
Fc1ccccc1Nc1nc(N2CCOCC2)nc(N2CCOCC2)n1,-10%,46%,0%,4,1%,14%
O=C(CSC1=Nc2ccccc2N=C(c2ccc(F)cc2)C1)Nc1ccc(Cl)cc1,0%,24%[57 µM],.,.,-1%,-23%[59 µM]
CC(C)N1C(=O)c2ccc(C(=O)O)cc2C1=O,1%,53%,2%,-28,2%,-27%[12.7 µM]
Cc1ccc(S(=O)(=O)NNC(=O)c2csnn2)cc1,18µM*,19%,-21%,-2,-5%,?
CNC(=O)c1ccc(Nc2nnc(-c3ccc(C)c(S(=O)(=O)N4CCOCC4)c3)c3ccccc23)cc1,-26%,31%,.,.,0%,-38%[59 µM]
SMILES,JMJD2A Tudor,HP1b chromo inh,PLK1 PBD block,PI5P4K alpha inh,BAZ2B inh,G9a block
FC(F)(F)c1cccc(CN2CCSCC2)c1,22µM*,?,-13%,0,56µM*,10µM*
COc1cccc(CNC(=O)CCNS(=O)(=O)c2ccc3c(c2)CC(C)N3C(C)=O)c1 (configuration not stated),?,25%,27µM*,-7,-9%,12%[59 µM]
C/C(=N/NC(=O)c1cc2ccccc2cc1O)c1ccco1,-20%,31%,2%,-65*,-23%,-26%
Nc1ccn([C@@H]2O[C@H](CNC(=O)[C@@H](Cc3cccnc3)NC=O)[C@@H](O)[C@H]2O)c(=O)n1,.,.,-16%,-2,.,.
CCN(CC(=O)Nc1ccc(NC(C)=O)cc1)C(=O)c1cccc(-n2cccc2)c1,-32%,?,-4%,-17,50µM*,50µM*
CCC(C)Sc1nc(O)cc(=O)[nH]1 (configuration not stated),-1%,25%,-2%,.,7%,-5%[59 µM]
Cc1cccc(N(CC(O)CN2CCCC2)S(=O)(=O)c2ccccc2)c1 (configuration not stated),-17%,0%,-9%,7,4%,-10%
CN(CC(=O)Nc1ccccc1Br)C(=O)c1sccc1-c1ccccc1,-8%,30%,-10%,9,-7%,-10%[12.7 µM]
COc1ccncc1-c1ccccc1C1=CC(=O)CC(C)(C)C1=O,.,.,1%,-6,.,.
CC1CCc2c(sc(NC(=O)COC(=O)c3ccc(O)cc3)c2C#N)C1 (configuration not stated),?,-4%,?,?,-32%,40µM*
CCc1ccc(S(=O)(=O)c2cn(CC(=O)Nc3cccc(C)c3)c3ccc(Cl)cc3c2=O)cc1,-4%,36%,.,.,-10%,2%[59 µM]
COCCn1c(=S)[nH]c2cc(C(=O)NC(C)C)ccc2c1=O,?,32%,-11%,0,?,11µM*
CC1(C)CC(=O)C(C=NCCN2CCN(C3CC(=O)N(c4cccc(Br)c4)C3=O)CC2)=C(O)C1 (configuration not stated),-19%,32%,0%,4,-15%,71µM*
C=CCOc1cccc(C(=O)Nc2ncn[nH]2)c1,-12%,29%,1%,-3,56µM*,?
Cc1cc(-n2c(C)cc(C(=O)CSc3nncn3C(C)C)c2C)no1,-26%,14%,-6%,-2,-32%,56µM*
O=C(O)Cc1sc(-c2ccc(Cl)cc2)nc1-c1ccccc1,25µM*,?,24µM*,-28,0%,-47%[12.7 µM]
Cc1cc(C)cc(NC2=CC(=O)CC(c3ccco3)C2)c1 (configuration not stated),-23%,20%,-2%,.,-12%,-14%[59 µM]
Cc1cc(C)cc(-n2c(SCC(=O)Nc3ccccc3)nc3c(oc4ccccc43)c2=O)c1,-8%,38%,.,.,-12%,1%[59 µM]
